According to PubChem BioAssay:

assay: fission yeast growth modulation, primary screen, strain 972, OD600, 24 h, no modulator (AID 1090);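 also: basal condition with compound alone and no growth modifier present; test concentration not given here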; details: S. pombe 972 growth, higher = more signal, called active from +8 up or from −8 down

z-score, inactive:
COCCOC(=O)N1C(=O)[C@@]2(c3cc(C#CCNC(N)=O)ccc31)[C@H](C(=O)NC[C@H](O)c1ccccc1)[C@H]1C(=O)O[C@H](c3ccccc3)[C@H](c3ccccc3)N1[C@@H]2c1ccc(OCCO)cc1 1.54
COC(=O)[C@@]1(Cc2ccc(F)cc2)[C@H]2c3cc(C(=O)N(C)C)n(CCn4cc([N+](=O)[O-])nc4C)c3C[C@H]2CN1C(=O)c1ccccc1 0.713
CN(C)CCCCNC(=O)[C@H]1C[C@H]2C(=O)N[C@@H](Cc3ccccc3)C(=O)N2[C@H]1c1cccc(OCCO)c1 0.0737
CCCCN1CC=CC23O[C@@H]4/C=C\CCC(C)OC(=O)C4[C@H]2C(=O)N(C(C)CO)[C@@H]3C1=O (stereo not given in full) -0.944
CCCCC(=C=CC[C@@H](O)c1cccc(OCCO)c1)CCO 0.111
CN1C=C(C(=O)OCCS(C)(=O)=O)C(C(=O)OCCS(C)(=O)=O)=CC(CCCO)=CC1c1ccc(CN2CCCC2)cc1 (stereo not given) -6.78
C#CCN(C/C=C/c1ccccc1)[C@H](CO[Si](C)(C)C(C)(C)C)c1ccccc1 -0.121
O=C1O[C@H](c2ccccc2)[C@H](c2ccccc2)N2[C@H]1[C@@H](C(=O)N1CCN(c3ncccn3)CC1)[C@]1(C(=O)Nc3ccccc31)[C@H]2c1ccc(O)cc1 0.116
[N-]=[N+]=NCc1ccccc1[C@@H]1OC(c2ccc(OCCCO)cc2)=N[C@]1(Cc1ccccc1)C(=O)NCc1ccccc1 0.8
C=CCOC(=O)[C@H]1[C@@H]2C(=O)O[C@@H](c3ccccc3)[C@@H](c3ccccc3)N2[C@@H](c2ccc(OCCOC(=O)[C@@H]3C[C@@H]4C(=O)N[C@@H](CC(C)C)C(=O)N4[C@@H]3c3ccc(O)cc3)cc2)[C@]12C(=O)Nc1ccc(I)cc12 0.698
CC(C)CNC(=O)[C@@]1(C)c2ccccc2C(=O)N(Cc2cc(F)cc(C(F)(F)F)c2)[C@H]1c1ccc(CO)cc1 -0.428
NCCCC[C@@H]1NC(=O)[C@H]2C[C@@H](C(=O)O)[C@@H](c3cccc(OCCO)c3)N2C1=O -1.66
CC(C)C[C@@H]1NC(=O)[C@H]2C[C@@H](C(=O)NCCCCCNC(=O)CS)[C@@H](c3ccc(O)cc3)N2C1=O -0.12
CO[C@H]1O[C@H](CO)[C@@H](OC(=O)Nc2ccccc2)[C@@H]2OC(=O)[C@H](Cc3ccccc3)C/C=C/C[C@@H](Cc3ccccc3)C(=O)O[C@@H]12 -0.0378
CC(C)CNC(=O)[C@@H]1c2ccccc2C(=O)N(Cc2ccccc2Cl)[C@H]1c1ccc(CO)cc1 -0.354
CCc1cccc(NC(=O)O[C@H]2[C@H](OC(=O)Nc3ccc4c(c3)OCO4)[C@H](OC(=O)Nc3ccc4c(c3)OCO4)[C@@H](OC)O[C@@H]2CO)c1 1.09
CCN(CC)c1ccc(N2CC=CC34O[C@@H]5C=CCOC(=O)[C@@H]5[C@H]3C(=O)N(CCCO)[C@@H]4C2=O)cc1 (stereo not given in full) -0.197
C=C(CCCC)/C(=C/C[C@H](OC(C)=O)c1cccc(OCCO)c1)c1cc(C(=O)OC)ccc1OC -0.602
C=C(COC)/C(=C/C[C@H](OC(=O)c1ccncc1)c1ccc(OCCO)cc1)c1cc(C(=O)OC)ccc1OC -1.2
NC(=O)NCC#Cc1ccc2c(c1)[C@]1(C(=O)N2)[C@H](C(=O)Nc2nc3ccccc3s2)[C@H]2C(=O)O[C@H](c3ccccc3)[C@H](c3ccccc3)N2[C@@H]1c1ccc(OCCO)cc1 1.87
C=CCNC(=O)[C@H]1[C@@H]2C(=O)O[C@@H](c3ccccc3)[C@@H](c3ccccc3)N2[C@@H](c2ccc(O)cc2)[C@]12C(=O)Nc1ccc(C#CC3=CCCCC3)cc12 0.614
C=CCC(OC(C)=O)[C@@H]1[C@@H](N(Cc2cccc3ccccc23)C(=O)c2ccc(-c3ccccc3)cc2)c2cc(OCCCO)ccc2N1C(=O)c1ccc2ccccc2n1 (stereo not given in full) 0.651
O=C1c2ccccc2[C@](Cc2ccccc2I)(C(=O)O)[C@H](c2ccc(CO)cc2)N1Cc1ccccc1 -0.912
CC(C)[C@@H](C(=O)O)n1cc(-c2ccccc2)nn1 -0.0883
C/C=C/CN(C(=O)C#Cc1ccccc1)[C@H](CO[Si](C)(C)C(C)(C)C)c1ccccc1 -0.463
